# According to PubChem BioAssay AID504652 (National Center for Advancing Translational Sciences (NCATS), 2011):
# “And” between values parts separate entries of the source, which are not always exact repeats. Equal entries are not always repeated. Out of some 360,000 compounds screened, about 11,000 (3.1%) were called active. Only a selection was taken, and actives are over-represented in it overall. Values without a mark were called inactive. Rule as the data show it: active = activity change below about -30%; inactive = the rest.
# Molecular target: D(1A) dopamine receptor (Homo sapiens) (UniProt P21728)
# Sequence (P21728 whole entry, looked up): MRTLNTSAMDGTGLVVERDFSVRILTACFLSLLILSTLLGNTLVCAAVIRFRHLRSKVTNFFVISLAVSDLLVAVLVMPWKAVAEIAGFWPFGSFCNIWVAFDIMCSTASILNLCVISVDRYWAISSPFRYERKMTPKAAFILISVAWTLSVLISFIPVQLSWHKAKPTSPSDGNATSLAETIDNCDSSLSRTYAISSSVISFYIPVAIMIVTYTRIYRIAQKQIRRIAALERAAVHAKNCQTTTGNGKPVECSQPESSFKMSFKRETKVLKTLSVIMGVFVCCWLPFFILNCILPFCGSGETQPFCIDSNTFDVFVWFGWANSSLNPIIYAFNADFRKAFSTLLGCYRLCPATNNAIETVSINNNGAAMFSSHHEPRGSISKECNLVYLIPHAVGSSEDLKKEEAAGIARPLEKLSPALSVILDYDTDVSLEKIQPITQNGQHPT
# Assay: Antagonist of Human D 1 Dopamine Receptor: qHTS
# Settings: HEK293 TREx D1 cells, calcium flux, dopamine EC80; at 10 µM; hits give low values
# Excerpt: Dopamine receptors (DARs) are involved in the etiology and/or therapy of a number of neuropsychiatric and endocrine disorders. For instance, all receptor-based antiparkinsonian drugs work via stimulating the […] DAR subtype whereas all FDA-approved antipsychotic agents are antagonists of this receptor. […] There are three different types of allosteric modulators that we are seeking, two of which will stimulate or augment receptor signaling, allosteric agonists and potentiators, while the third, allosteric antagonists, will attenuate receptor signaling. The present primary screening assay measures compound antagonism after an EC80 addition of dopamine by tracking calcium flux in a […], inducible Hek293 Trex D1 cell line. NIH Chemical Genomics Center [NCGC] NIH Molecular Libraries Probe Centers Network [MLPCN] MLPCN Grant: NS064831-01 Assay Submitter (PI): David Sibley
# Freshly passaged cells are plated in 1536 well black, clear bottom plates at a density of 4000 cells/well in 3 ul of complete media containing 1x tetracycline inducer. After an overnight incubation at 30 C in 5% CO2, cells are loaded with 2 ul of the no wash Calcium Assay Kit (ABD Bioquest) and incubated at room temperature for 30 to 90 minutes. Agonist read: A 10 cycle (1 second/cycle) baseline measurement is taken and then the FDSS online 1536 pintool delivers 23 nl of compound library (as well as dopamine controls) to the plate. The plate is measured for kinetically at 1 cycle/sec for 180 seconds. Following the 180 second read, 1 ul of an EC80 (negative modulation assay) is delivered by an onboard pipette head. Measurements are taken kinetically for an additional 180 seconds.
# % is scaled to controls: 0 for no effect and ±100 for the full control effect.
row,SMILES,"activity change, negative = inhibition"
1,CCCOc1ccc(C(=O)Nc2ccc3oc(-c4cccc(Cl)c4Cl)nc3c2)cc1,6.25%
2,CCOC(=O)c1cc2c(=O)n3ccccc3nc2n(CCCOC)c1=NC(=O)C(C)Oc1ccccc1 (configuration not stated),-0.513%
3,COc1ccc(Cl)cc1-n1c(CCC(=O)O)ccc1-c1ccc(C)cc1,-15.3%
4,O=C(CCn1c(=O)c2ccccc2n(Cc2ccc(Cl)cc2)c1=O)NCc1ccc2c(c1)OCO2,-2.86%
5,CCOC(=O)c1c(NC(=O)COc2cc(C)ccc2C(C)C)sc(C)c1C,8.46%
6,Cn1cc(S(=O)(=O)Nc2ccc(Cl)cc2Cl)c(=O)n(C)c1=O,1.88%
7,NC(=O)CC[C@@H]1NC(=O)[C@H](CO)NC(=O)c2cc([N+](=O)[O-])cc(I)c2NCC[C@@H](C(N)=O)NC1=O,-14%
8,CC1CCCN(c2nc3c(S(=O)(=O)c4ccc(C(C)C)cc4)nnn3c3ccsc23)C1 (configuration not stated),-10.6%
9,COc1ccc(-c2cccc(NS(=O)(=O)c3cc(C)c(OC)c(C)c3C)c2)nn1,-20.7%
10,COc1ccc(CNC(=O)C2CC(c3ccc(C(F)(F)F)cc3)=NO2)cc1 (configuration not stated),-1.82%
11,CC(C)n1ncc2c(C(=O)NCc3ccccc3CN(C)C)cc(C3CC3)nc21,-37.6% (active)
12,O=C(Nc1cc(C(F)(F)F)ccc1Cl)c1cc2nc(-c3ccc4c(c3)OCO4)cc(C(F)(F)F)n2n1,12.4%
13,CCN(CC)CCNC(=O)c1cc2c(=O)oc3ccc(C)cc3c2s1,4.45%
14,CCOc1ccc(OCc2ccc(C(=O)Nc3cccc(C)n3)o2)cc1,1.17%
15,N=c1n(Cc2ccc(Cl)cc2)c2ccccc2n1CC(O)c1ccco1 (configuration not stated),-51.9% (active)
16,O=C(Nc1ccc2nc(SCC(=O)N3CCCc4ccccc43)sc2c1)c1ccc(F)cc1,-9.64%
17,Cn1c(N)c(C(=O)COC(=O)c2cnc(Cl)c(Cl)c2)c(=O)n(C)c1=O,12.2%
18,COc1ccc(S(=O)(=O)N2CCN(c3ccc(F)cc3)CC2)cc1-c1noc(C)n1,-9.63%
19,CCS(=O)(=O)c1nc(S(=O)(=O)c2ccc(C)cc2)c(NCc2ccc(Cl)cc2)s1,-4.62%
20,CN(CC(=O)NNC(=O)CNC(=O)c1ccccc1Cl)S(=O)(=O)c1ccc(Cl)cc1,-11.4%
21,O=C(Cn1c(=O)n(-c2ccc(F)cc2)c(=O)c2sccc21)Nc1cccc(C(F)(F)F)c1,10.9%
22,Cc1cc(Cl)c(S(=O)(=O)NCC2CCCO2)cc1OCC(N)=O (configuration not stated),-3.64%

row,SMILES,"activity change, negative = inhibition"
1,COc1ccc(N(C)S(=O)(=O)c2ccc3c(c2)CC(C)N3C(=O)C2CC2)c(OC)c1 (configuration not stated),-41.8% (active)
2,CC(=O)N1CCCc2cc(S(=O)(=O)CCC(=O)N3CCN(c4ccccc4)CC3)ccc21,-0.97%
3,Cc1cccc(N2CCN(C(=O)c3ccc4c(c3)CCN4S(=O)(=O)c3ccccc3)CC2)c1C,-15.6%
4,CC1CCN(c2ccc(C(=O)NCc3ccc4c(c3)OCO4)cc2[N+](=O)[O-])CC1,-7.43%
5,CCCOc1ccc(/C(O)=C2/C(=O)C(=O)N(CCN(C)C)C2c2ccc(OC)c(OC)c2)cc1 (configuration not stated),-33.3% (active)
6,Cc1ccc(-c2nnc(SCC(=O)NCc3ccccc3)nc2-c2ccc(C)cc2)cc1,-16.8%
7,Cc1cc(C(=O)Nc2ccc(C)c(S(=O)(=O)N3CCOCC3)c2)c2ccccc2n1,11.4%
8,Cc1c(CN2CCC(CO)(CCOc3ccccc3)CC2)[nH]c2ccc(Cl)cc12,-2.77%
9,CCCNC(=O)C1CCC(Cn2c(=O)c3sccc3n(Cc3ccccc3F)c2=O)CC1 (configuration not stated),-11.6%
10,COC(=O)c1ccccc1NC(=O)c1ccc(C#N)cc1,6.29%
11,CCOc1ccccc1C1CC(c2ccc(Cl)cc2)Nc2nc(N)nn21 (configuration not stated),13.6%
12,CCOC(=O)c1cc2c(=O)n3ccccc3nc2n(CC2CCCO2)c1=NC(=O)c1ccccc1F (configuration not stated),7.85%
13,O=C(CCc1nc(CN2CCN(S(=O)(=O)c3ccc(Cl)cc3)CC2)no1)N1CCCCC1,-4.7%
14,C[C@@H](NC(=O)OC(C)(C)C)c1nnc(S(=O)(=O)Cc2ccccc2)o1,-33% (active)
15,COc1ccc(-c2noc(CSc3nc4ccc(C)cc4[nH]3)n2)cc1,-1.27%
16,CN(C(=O)c1ccc2c(c1)N(Cc1cccc(Cl)c1)C(=O)c1ccccc1S2=O)C1CCCCC1 (configuration not stated),2.7%
17,CCc1nn(CCCC(=O)NC(C)c2ccccc2)c(=O)c2cc3occc3n12 (configuration not stated),5.05% and -4.27%
18,O=C(NCc1cccnc1)C(=O)NCC(c1cccnc1)N1CCN(c2ccccc2)CC1 (configuration not stated),2.98%
19,CCc1cccc(NC(=O)CCC(=O)O)c1,-45.7% (active)
20,CC(C)(C)OC(=O)N1CCC(c2c(C(=O)N3CCN(c4cccc(Cl)c4)CC3)cnn2-c2cccc(Cl)c2)CC1,-2.09%
21,O=C(CCc1nc(CN2CCN(S(=O)(=O)c3ccc(F)cc3)CC2)no1)N1CCCCC1,11.3%
22,C/C=C/c1ccc(OCC(=O)OCC(=O)Nc2c(C)nn(-c3ccccc3)c2C)c(OC)c1,-92.1% (active)

row,SMILES,"activity change, negative = inhibition"
1,CCn1cc(C(=O)NCC2COc3ccccc3O2)c2cc(OC)c(OC)cc2c1=O (configuration not stated),13.1%
2,COc1ccc(Nc2ncnc3sc(C)cc23)cc1,-13.7%
3,O=[N+]([O-])c1ccccc1OCCCCN1CCCCC1,-54.3% (active)
4,COc1ccc2[nH]c3c(c2c1)CCN(C(=O)CCC1CCCC1)C3c1ccc(F)cc1 (configuration not stated),-3.48%
5,Cc1nc2c(c(C)nn2-c2ccccc2)c(C)c1CCC(=O)NCCc1ccc(Cl)cc1,-0.289%
6,Oc1cc2c(cc1O)CN(C(=S)NCCc1ccc(Cl)cc1)CCC2,-90.5% (active)
7,CCCS(=O)(=O)N1CCCC(C(=O)NCc2ccco2)C1 (configuration not stated),6.64%
8,Cc1ccc(-c2nc(C#N)c(NCCCn3ccnc3)o2)cc1,5.54%
9,COc1ccc(-c2nc(Cn3c(=O)cc(C)c4c(C)nn(-c5ccccc5)c43)c(C)o2)cc1OC,0.18%
10,Nc1nnn(CC(=O)N/N=C/c2ccc(O)cc2)n1,-2.2%
11,O=C(CSc1n[nH]c(-c2ccccc2)n1)N1CCCCC1,-15.7%
12,NS(=O)(=O)c1ccc(CNC(=O)c2cccc(Oc3ccccc3)c2)cc1,-38.4% (active)
13,Cc1ccccc1-c1nc2cc(NC(=O)c3cccc(OCCC(C)C)c3)ccc2o1,0.754%
14,CN1CC(c2ccccc2)C2(COc3ccccc3C2=O)C12C(=O)Nc1ccccc12 (configuration not stated),-39.3% (active)
15,CCN(CC)C(=O)CC(c1ccc2c(c1)OCO2)c1c(OC)cc(OC)c2c(-c3ccccc3)cc(=O)oc12 (configuration not stated),-44.6% (active)
16,Cc1nn(-c2ccccc2)c(C)c1NC(=O)CCl,-2.92%
17,CCCC12CN3CC(C)(CN(C1)C3c1ccccc1Cl)C2=O (configuration not stated),-3.8%
18,CC(=O)N1CCCc2cc(S(=O)(=O)N3CCC(C(=O)NC4CCCCC4)CC3)ccc21,0.0767%
19,Cc1ccc(-n2nnnc2CNC(=O)c2ccccc2C)cc1C,-3.19%
20,O=C(CC(c1cccs1)N1Cc2ccccc2C1=O)Nc1ccc(F)cc1F (configuration not stated),4.94%
21,COc1cc(OC)c(NC(=O)c2nc(-c3ccncc3)no2)cc1Cl,-32.7% (active)
22,O=C(Cn1c(-c2cccs2)cc2ccccc21)NCCc1ccc(Cl)cc1,-2.26%

row,SMILES,"activity change, negative = inhibition"
1,Cc1cccc(NS(=O)(=O)c2ccc(-c3cnc(C4CC4)o3)cc2)c1,-44.9% (active)
2,CCCn1c2ccccc2c2cnn(CC(=O)N(C)c3ccccc3CC)c(=O)c21,-1.54%
3,NC(=O)c1ccc(NC(=O)COC(=O)c2c3c(nc4ccccc24)/C(=C\c2ccc4c(c2)OCO4)CCC3)cc1,-7.23%
4,Cc1ccc(OCC(=O)OCc2cc(=O)n3nc(C4CC4)sc3n2)cc1C,5.56%
5,Cc1ccc(Cn2c(CNC(=O)Cc3cccc(C)c3)nc3cccnc32)cc1,-3.78%
6,CCN(CC)S(=O)(=O)c1ccc(NC(=O)c2cnc(C)cn2)cc1,5.26%
7,CCSc1ncc(Cl)c(C(=O)Nc2c(C(=O)c3ccccc3)oc3ccccc23)n1,-6.04%
8,COc1cccc(NC(=O)CN(C)C(C)C(=O)Nc2ccc(C#N)cc2)c1 (configuration not stated),-40.7% (active)
9,CCOc1ccc(N(CC(=O)NC2CCCCCC2)S(=O)(=O)c2c(C)[nH]c(=O)[nH]c2=O)cc1,7.77%
10,Clc1cccc(-n2ncc3c(NCCc4ccccc4)ncnc32)c1,-27.8%
11,COc1ccc2[nH]c(C)c(CCN(Cc3cccs3)C(=S)Nc3ccccc3OC)c2c1,-1.49%
12,O=C(Nc1ccc(F)cc1)C1CCN(C(=O)c2ccc([N+](=O)[O-])cc2)CC1,-37.8% (active)
13,COc1ccc(C)cc1NC(=O)C(=O)NCCc1sc(-c2cccc(C)c2)nc1C,-28.6%
14,CC(=O)Cc1nsc(NC(=O)c2ccc(Cl)cc2Cl)n1,-11.9%
15,CCOc1ccccc1C(=O)NCC(c1ccc(N(C)C)cc1)N1CCCC1 (configuration not stated),-18.8%
16,Cn1nnnc1SCCNCc1ccc(Cl)c(Cl)c1,-61.6% (active)
17,O=c1cc(CSc2ncn[nH]2)[nH]c2ccc(F)cc12,10.4%
18,COc1ccccc1NC(=O)Nc1nnc(Cc2ccc(F)cc2)s1,-35.5% (active)
19,COc1ccccc1NC(=O)c1oc2ccccc2c1NC(=O)COc1ccccc1OC,-10.7%
20,C#CCOCCOCCOCCNc1nc(N2CCN(C(=O)[C@H](Cc3ccc(O)cc3)n3cc(C(N)CC(C)C)nn3)CC2)nc(N2CCN(C(=O)[C@H](CCC(=O)O)n3cc(C(N)[C@H](C)CC)nn3)CC2)n1 (some centres not stated),-5.53%
21,COc1ccc(-c2ccc(=O)n(CC(=O)Nc3ccc(Br)cc3F)n2)cc1,27.5%
